HPGD inh: blocks human HPGD enzyme activity; purified HPGD, NADH fluorescence kinetic, PGE2 substrate; Potency, µM, inactives show top-dose activity change, negative = inhibition, usual class: inhibitors; 150,000 tested, 4.3% active; AID 894; active = well fitted inhibition curve with a large enough effect, not every such curve was filed as active; inconclusive = small, poorly fitted or top-dose-only effect, or another doubt; inactive = no such curve, though single readings can be large or run the other way
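20 nM HPGD preincubated 15 min at room temperature with compound in 50 mM Tris-HCl pH 8, 0.01% Tween 20. Started with 1 mM NAD+ and 30 uM prostaglandin E2; NADH fluorescence (360/450 nm) read 5 times over 30-s intervals, last minus first.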
Tau FP inhib: inhibitors of human tau fibril formation; P10636; K18 P301L tau heparin fibrillization, Alexa594 FP, 6 h; Potency, µM (series often up to 57.7 µM), inactives show at the highest dose activity, negative = inhibition, hits mostly inhibitors; 280,000 tested, 0.39% active; AID 1468; note: nearly all actives have a fitted effect of over 55% in size
Target sequence (P10636 561-689 P618L limits assumed): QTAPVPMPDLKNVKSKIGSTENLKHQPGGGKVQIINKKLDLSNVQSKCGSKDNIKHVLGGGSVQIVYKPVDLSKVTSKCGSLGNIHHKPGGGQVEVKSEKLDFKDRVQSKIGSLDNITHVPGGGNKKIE
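Human K18 P301L fragment (15 uM unlabeled plus 0.24 uM Alexa 594-labeled) in 100 mM sodium acetate pH 7 with compound, aggregation induced by 20 uM heparin for 6 hr at 37 C. ThT (30 uM) added for 1 hr, then Alexa 594 FP read.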
Tau ThT inhib: tau fibrillization inhibition (ThT binding); 270,000 tested, 2.1% active; recombinant tau K18 P301L, heparin-induced fibrillization, ThT fluorescence; Potency, µM (series often up to 57.4 µM), inactives show top-dose activity, negative = inhibition, most hits filed as inhibitors; AID 1460; P10636; note: nearly all actives have a fitted effect of over 55% in size
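K18 P301L tau (15 uM + 0.24 uM Alexa 594-tagged), heparin 20 uM, NaOAc pH 7, 6 h 37 C; ThT 30 uM, 1 h RT, ex 450/em 510 nm.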
Tau fluor counter: counter-screen for tau fibril formation inhibitors. 280,000 tested, 0.93% active. AID 1463. tau K18 P301L Alexa594 fluorescence, heparin fibrillization. Potency, µM (highest dose often 57.7 µM), inactives show top-dose activity change, negative = decrease; note: nearly all actives have a fitted effect of over 55% in size
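Human tau K18 P301L (15 uM unlabeled, 0.24 uM Alexa 594-labeled) in 100 mM sodium acetate pH 7 with 20 uM heparin, 6 hr at 37 C. ThT 30 uM added, 1 hr ambient; Alexa 594 FP and total fluorescence read at 555/632 nm.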
ALDH1A1 block: blocks purified human ALDH1A1 activity; P00352; Purified ALDH1A1, NADH fluorescence, propionaldehyde substrate; Potency, µM (series often up to 75.3 µM), inactives show at the top dose activity, negative = inhibition, most hits filed as inhibitors; 220,000 tested, 7.3% active; active = well fitted inhibition curve with a large enough effect, not every such curve was filed as active; inconclusive = small, poorly fitted or top-dose-only effect, or another doubt; inactive = no such curve, though single readings can be large or run the other way;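 note: plate controls were no enzyme wells and a reference inhibitor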
NPSR antag: neuropeptide S receptor (human) antagonism, cAMP. AID 1461. CHO-NPSR cells, cAMP TR-FRET, antagonist mode. Potency, µM (doses to about 38.3 µM), without a hit: top-dose activity change, negative = inhibition, hits mostly inhibitors. 220,000 tested, 1% active; note: nearly all actives have a fitted effect of over 50% in size
Target sequence (Q6W5P4 whole entry, looked up): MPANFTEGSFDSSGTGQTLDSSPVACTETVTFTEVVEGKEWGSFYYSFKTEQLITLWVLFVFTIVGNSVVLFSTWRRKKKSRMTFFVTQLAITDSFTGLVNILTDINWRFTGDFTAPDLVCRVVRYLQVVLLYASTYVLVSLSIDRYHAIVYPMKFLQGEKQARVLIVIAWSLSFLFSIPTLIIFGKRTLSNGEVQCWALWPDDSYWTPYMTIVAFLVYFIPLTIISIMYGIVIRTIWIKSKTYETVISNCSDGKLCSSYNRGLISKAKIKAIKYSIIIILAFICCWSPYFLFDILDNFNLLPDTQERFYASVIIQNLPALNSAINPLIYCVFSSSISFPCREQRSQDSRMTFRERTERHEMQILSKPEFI
* = called active by the depositor; [ ] = dose if it differs, or a comment. The list is not random: actives were taken first. Their share in the collection is about 9.5%. Unless noted, calls come from the whole dose curve; as a rule, active = well fitted curve in the direction sought with a large enough effect; inconclusive = small, poorly fitted or top-dose-only effect, or another doubt; inactive = no such curve, though single readings can be large; an effect the other way counts as inactive or inconclusive. Unless noted, % is set by controls: 0 for no effect and ±100 for the full control effect; potency is the fitted concentration of half-maximal effect.

Screening Cc1ccc(Cl)cc1NC(=O)C1CCN(S(=O)(=O)c2cccc3nonc23)CC1 returned Tau FP inhib -5%, Tau ThT inhib -2% and Tau fluor counter -10%.
Screening CCCCOc1ccc(C(=O)NNC(=S)NC(=O)CC)cc1 returned HPGD inh -2%, Tau FP inhib -10%, Tau ThT inhib inconclusive, Tau fluor counter -17%, ALDH1A1 block -2% and NPSR antag -5%.
For COc1cccc(Cn2c(=O)c(-c3ccc(F)c(F)c3)nc3cncnc32)c1 the results were HPGD inh -21% and ALDH1A1 block 9%.
`COc1ccc(C/C(N)=N/OC(C)=O)cc1OC` gave HPGD inh 0%, Tau FP inhib -5%, Tau ThT inhib 0%, Tau fluor counter 7%, ALDH1A1 block 10% and NPSR antag 8%.
Screening CC1(C)CC(=O)C(CC2C(=O)CC(C)(C)CC2=O)C(=O)C1 returned Tau FP inhib inconclusive, Tau ThT inhib 10µM*, Tau fluor counter inconclusive and NPSR antag 16%.
O=C(O)CCCCCNS(=O)(=O)c1cccc2nsnc12 was read as HPGD inh -3%, Tau FP inhib 1%, Tau ThT inhib -10%, Tau fluor counter -10%, ALDH1A1 block 4% and NPSR antag 7%[46.1 µM].
Cc1ccc(NC(=S)/C(=C(\[O-])c2ccc(F)cc2)[n+]2ccccc2)cc1 was read as Tau FP inhib 4%, Tau ThT inhib inconclusive, Tau fluor counter -14%, ALDH1A1 block 10µM* and NPSR antag -10%.
Screening S=c1[nH]c(-c2ccccc2)cs1 returned Tau FP inhib 2%, Tau ThT inhib -14%, Tau fluor counter -7%, ALDH1A1 block 3.5µM* and NPSR antag -38%.
For C/C(CC(=O)Nc1cccc(Cl)c1Cl)=N\NC(=O)c1ccccc1C the results were Tau FP inhib -44%, Tau ThT inhib 5.6µM*, Tau fluor counter -35%, ALDH1A1 block 8.9µM* and NPSR antag 28%.
CN(C)c1ccc(CNC(=O)[C@@]2(C)C=C[C@@H](Cc3ccccc3)N2C)cc1 was read as HPGD inh -15%, Tau FP inhib -1%, Tau ThT inhib -19%, Tau fluor counter -16% and ALDH1A1 block 20µM*.
Screening COc1cc2oc(=O)c(CC(=O)N3CCCCC3)c(C)c2cc1Cl returned Tau FP inhib -3%, Tau ThT inhib -2% and Tau fluor counter -4%.
Screening O=C(NC(=S)Nc1cccc(F)c1)c1cccc([N+](=O)[O-])c1 returned Tau FP inhib -5%, Tau ThT inhib inconclusive, Tau fluor counter inconclusive and NPSR antag -48%.
For O=S(=O)(NCCNS(=O)(=O)c1cccs1)c1cccs1 the results were HPGD inh 1%, Tau FP inhib 2%, Tau ThT inhib 7%, Tau fluor counter 6%, ALDH1A1 block 0% and NPSR antag -4%[46.1 µM].
For Nc1nc(Nc2ccc(Cl)cc2)nc(NCc2ccco2)c1[N+](=O)[O-] the results were Tau FP inhib 16µM*, Tau ThT inhib inconclusive, Tau fluor counter inconclusive and NPSR antag inconclusive.
Screening Cc1ccc(S(=O)(=O)Nc2nc(C)c(NC(=O)Nc3ccc(Cl)cc3Cl)s2)cc1 returned HPGD inh -5%, Tau FP inhib 1%, Tau ThT inhib 22µM*, Tau fluor counter 14µM*[quencher], ALDH1A1 block -6% and NPSR antag -12%[46.1 µM].
Screening C=CCNc1nc(-c2sc(NC(C)=O)nc2C)cs1 returned HPGD inh inconclusive, Tau FP inhib -8%, Tau ThT inhib inconclusive, Tau fluor counter -27%, ALDH1A1 block inconclusive and NPSR antag -9%[46.1 µM].
CCSc1nn(CC(=O)Nc2cccc(CC)c2)c(N)c1S(=O)(=O)c1ccccc1 was read as Tau FP inhib inconclusive, Tau ThT inhib -7% and Tau fluor counter 18µM*[quencher].
COc1ccc(S(=O)(=O)NC(C)CCc2ccccc2)cc1 (stereo not drawn) was read as Tau FP inhib -10%, Tau ThT inhib 2%, Tau fluor counter -13%, ALDH1A1 block 0.63µM* and NPSR antag 10%.
COc1ccc(-n2nc(C(=O)N3CCN(c4cccc(C)c4)C(C)C3)c3c4ccccc4n(C)c3c2=O)cc1Cl (stereo not drawn) was read as Tau FP inhib -4%, Tau ThT inhib -9% and Tau fluor counter -17%.
`Cc1ccc(S(=O)(=O)Nc2cc(NC(=O)CN3CCOCC3)ccc2Cl)cc1` gave HPGD inh -11%, Tau FP inhib -5%, Tau ThT inhib -6%, Tau fluor counter -13%, ALDH1A1 block 18µM* and NPSR antag -17%[7.67 µM].
For COC(=O)NC(CCc1ccccc1)C(C(C)=O)C(=O)OC (stereo not drawn) the results were HPGD inh -4%, Tau FP inhib 3%, Tau ThT inhib 5%, Tau fluor counter 7% and ALDH1A1 block 7%.
Screening Cn1c(=O)[nH]c(=O)c2c1nc(Br)n2CC(O)c1ccccc1 (stereo not drawn) returned HPGD inh -10%, Tau FP inhib -5%, Tau ThT inhib 8%, Tau fluor counter -3%, ALDH1A1 block inconclusive and NPSR antag -9%[46.1 µM].
`CCCCNc1cc(Cl)nc(N)n1` gave Tau FP inhib 4%, Tau ThT inhib -5%, Tau fluor counter 1% and NPSR antag -2%[7.67 µM].
`COC(=O)/C(=C\c1ccc(O)cc1)c1nc2ccccc2[nH]1` gave Tau FP inhib 7%, Tau ThT inhib inconclusive, Tau fluor counter -11%, ALDH1A1 block 12µM* and NPSR antag 0%.
Screening Cc1cc2cc(C)c3nnc(SCC(=O)Nc4ccc(S(=O)(=O)N5CCCCC5C)cc4)n3c2cc1C (stereo not drawn) returned HPGD inh -12%, Tau FP inhib 1%, Tau ThT inhib 10%, Tau fluor counter 3%, ALDH1A1 block inconclusive and NPSR antag -4%.
`CCOc1ccc(NC(=O)CN2CCN(CC(=O)Nc3cccc(F)c3)CC2)cc1` gave HPGD inh 7%, Tau FP inhib 5%, Tau ThT inhib -11%, Tau fluor counter -11%, ALDH1A1 block 18µM* and NPSR antag -8%[46.1 µM].
CCOC(=O)c1cc(C)[nH]c(=S)c1C#N was read as HPGD inh -14%, Tau FP inhib -2%, Tau ThT inhib inconclusive, Tau fluor counter -7%, ALDH1A1 block 20µM* and NPSR antag -3%[46.1 µM].
